Measured values reported in PubChem BioAssay.
A number with no mark means an inactive call. Calls of active or inactive are those of the source.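 The calls were made as follows, unless noted: active = mean inhibition over 43.08%, the solvent-only control mean plus 3 SD; inactive = the rest.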

Legend:
[1] = molecular target: Nuclear receptor coactivator 3 (Homo sapiens) (UniProt Q9Y6Q9); assay: NCOA3 GAL4-fusion reporter inhibition – cell-based, luminescence, quadruplicate, confirmation (AID 588792); conditions: HEK293 GAL4-SRC3 luciferase reporter, at 3.6 µM, active compounds read high;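 also: 0% = DMSO treated cells and 100% = gossypol at 36 µM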
Nuclear receptor coactivator 3 (Homo sapiens), sequence (Q9Y6Q9 whole entry, looked up, the tested form may be a part): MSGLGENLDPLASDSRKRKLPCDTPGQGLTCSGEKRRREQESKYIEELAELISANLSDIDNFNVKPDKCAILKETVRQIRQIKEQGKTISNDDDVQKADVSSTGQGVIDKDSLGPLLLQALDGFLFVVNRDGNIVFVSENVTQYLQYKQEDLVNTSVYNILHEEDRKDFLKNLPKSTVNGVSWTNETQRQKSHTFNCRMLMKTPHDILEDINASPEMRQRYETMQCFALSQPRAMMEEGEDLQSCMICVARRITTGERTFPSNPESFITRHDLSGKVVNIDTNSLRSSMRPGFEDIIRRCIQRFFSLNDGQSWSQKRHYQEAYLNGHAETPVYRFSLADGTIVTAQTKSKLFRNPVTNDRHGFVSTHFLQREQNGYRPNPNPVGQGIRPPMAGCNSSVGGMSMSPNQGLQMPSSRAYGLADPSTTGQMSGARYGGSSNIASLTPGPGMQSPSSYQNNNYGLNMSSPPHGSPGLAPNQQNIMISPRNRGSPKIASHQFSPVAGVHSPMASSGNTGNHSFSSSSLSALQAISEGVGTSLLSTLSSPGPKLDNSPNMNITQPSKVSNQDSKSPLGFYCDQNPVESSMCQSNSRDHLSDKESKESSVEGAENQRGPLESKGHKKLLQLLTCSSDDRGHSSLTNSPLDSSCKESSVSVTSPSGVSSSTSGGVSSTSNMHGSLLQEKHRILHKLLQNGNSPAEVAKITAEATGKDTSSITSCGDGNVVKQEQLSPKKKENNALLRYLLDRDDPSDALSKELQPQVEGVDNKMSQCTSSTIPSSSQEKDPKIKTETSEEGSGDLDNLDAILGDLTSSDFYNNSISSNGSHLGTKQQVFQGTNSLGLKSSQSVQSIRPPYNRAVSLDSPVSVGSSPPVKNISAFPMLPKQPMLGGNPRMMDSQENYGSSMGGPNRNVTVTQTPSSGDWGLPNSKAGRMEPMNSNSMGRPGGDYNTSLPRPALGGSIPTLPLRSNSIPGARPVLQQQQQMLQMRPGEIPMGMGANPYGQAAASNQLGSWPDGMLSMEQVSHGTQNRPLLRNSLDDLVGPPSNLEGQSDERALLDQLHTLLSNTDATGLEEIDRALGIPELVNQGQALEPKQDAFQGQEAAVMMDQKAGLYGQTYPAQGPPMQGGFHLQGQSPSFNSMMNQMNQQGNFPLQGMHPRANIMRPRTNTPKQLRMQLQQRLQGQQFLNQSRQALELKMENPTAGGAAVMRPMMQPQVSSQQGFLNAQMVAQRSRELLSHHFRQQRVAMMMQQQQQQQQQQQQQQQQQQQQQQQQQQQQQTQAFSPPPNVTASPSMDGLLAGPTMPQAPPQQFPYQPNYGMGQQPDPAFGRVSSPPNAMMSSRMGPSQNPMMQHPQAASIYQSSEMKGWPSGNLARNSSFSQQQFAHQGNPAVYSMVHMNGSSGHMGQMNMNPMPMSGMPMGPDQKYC

[2] = system: transactivating tegument protein VP16 (Human herpesvirus 1), Gal4-VP16 luciferase reporter; assay: repression of VP16-driven luciferase reporter – cell-based, luminescence, high throughput, counter-screen for SRC3 inhibitor project (AID 588794; in the data active = inhibition above about 30%); conditions: mammalian cells, at 3.6 µM, active compounds read high
[3] = system: transactivating tegument protein VP16 (Human herpesvirus 1); assay: compounds suppressing VP16-driven luciferase signal – cell-based, luminescence, single concentration, counter-screen for SRC2 inhibitor project (AID 652007; in the data active = inhibition above about 36%); conditions: cell-based VP16 transactivation luciferase reporter, at 8.9 µM, active compounds read high
[4] = molecular target: Nuclear receptor coactivator 2 (Homo sapiens) (UniProt Q15596); assay: inhibition of GAL4-SRC2 driven luciferase expression – cell-based, luminescence, HEK293, triplicate, confirmation (AID 652008;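 active = mean inhibition above 46.5%, the solvent-only control mean plus 3 SD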;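 also: 0% = DMSO-treated cells and 100% = Gossypol at 36 µM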); conditions: HEK293 GAL4-SRC2 luciferase reporter, at 8.9 µM, active compounds read high
Nuclear receptor coactivator 2 (Homo sapiens), sequence (Q15596 whole entry, looked up, the tested form may be a part): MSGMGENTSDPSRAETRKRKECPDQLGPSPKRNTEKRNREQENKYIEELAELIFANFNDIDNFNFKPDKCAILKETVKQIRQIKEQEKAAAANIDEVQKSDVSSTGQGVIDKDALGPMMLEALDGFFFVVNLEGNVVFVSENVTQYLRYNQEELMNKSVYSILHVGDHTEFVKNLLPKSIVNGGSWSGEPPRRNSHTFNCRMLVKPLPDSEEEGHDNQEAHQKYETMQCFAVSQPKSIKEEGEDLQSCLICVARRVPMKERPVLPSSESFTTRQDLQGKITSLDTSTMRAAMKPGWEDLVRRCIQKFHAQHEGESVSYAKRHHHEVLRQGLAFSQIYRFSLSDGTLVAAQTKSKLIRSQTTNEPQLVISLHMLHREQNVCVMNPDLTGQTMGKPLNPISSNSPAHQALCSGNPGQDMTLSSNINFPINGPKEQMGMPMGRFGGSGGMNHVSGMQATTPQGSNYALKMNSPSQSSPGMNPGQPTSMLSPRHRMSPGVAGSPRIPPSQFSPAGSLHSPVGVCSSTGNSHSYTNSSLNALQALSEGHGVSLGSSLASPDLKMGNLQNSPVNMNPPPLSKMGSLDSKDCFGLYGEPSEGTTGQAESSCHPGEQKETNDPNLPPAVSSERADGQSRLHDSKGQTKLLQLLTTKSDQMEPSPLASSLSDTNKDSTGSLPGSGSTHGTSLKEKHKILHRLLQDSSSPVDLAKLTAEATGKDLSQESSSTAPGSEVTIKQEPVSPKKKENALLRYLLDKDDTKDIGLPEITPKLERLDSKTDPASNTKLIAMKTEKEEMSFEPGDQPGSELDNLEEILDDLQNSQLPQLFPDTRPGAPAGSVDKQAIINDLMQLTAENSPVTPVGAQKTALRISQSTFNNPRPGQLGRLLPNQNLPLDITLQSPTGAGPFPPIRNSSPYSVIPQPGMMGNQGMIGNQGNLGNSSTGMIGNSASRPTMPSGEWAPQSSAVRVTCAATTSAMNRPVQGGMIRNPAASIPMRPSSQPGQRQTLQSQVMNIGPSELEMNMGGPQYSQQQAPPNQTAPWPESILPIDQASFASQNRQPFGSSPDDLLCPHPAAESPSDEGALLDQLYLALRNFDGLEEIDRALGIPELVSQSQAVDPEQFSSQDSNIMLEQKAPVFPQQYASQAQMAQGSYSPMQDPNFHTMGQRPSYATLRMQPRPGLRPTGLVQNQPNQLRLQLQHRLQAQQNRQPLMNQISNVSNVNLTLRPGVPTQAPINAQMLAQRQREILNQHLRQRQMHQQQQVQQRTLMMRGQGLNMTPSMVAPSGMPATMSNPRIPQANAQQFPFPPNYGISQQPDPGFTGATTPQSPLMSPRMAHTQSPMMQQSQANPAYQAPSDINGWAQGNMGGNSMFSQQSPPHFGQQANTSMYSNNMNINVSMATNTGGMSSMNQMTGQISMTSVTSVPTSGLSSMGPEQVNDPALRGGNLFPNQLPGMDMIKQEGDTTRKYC

SMILES	inhibition [1]	inhibition [2]	inhibition [3]	inhibition [4]
Cc1cc(Sc2nnc(N)s2)c2ccccc2n1	-6.91%	22.2%	11.7%	32%
Nc1ccc(-c2nc3ccc(C(=O)O)cc3s2)cc1	-24%	-26.4%	40.2% (active)	60.6% (active)
COc1ccc(C(=O)Nc2ccc(C)cn2)c(OC)c1	-0.48%	-4.91%	23.7%	49.8% (active)
COc1ccc(-c2noc(CCC(=O)NCCCN3CCC(Cc4ccccc4)CC3)n2)cc1	-0.27%	10.7%	-4.69%	15.6%
CCN(CC)c1ccc(-n2c(C)c(C(C)=O)c(C(C)=O)c2C)cc1	4.48%	25.7%	-2.52%	11.8%
Cc1ccc(-n2nc3c(=O)n(C(C)C(=O)NCCC4=CCCCC4)nc(C)c3c2C)cc1 (stereo unspecified)	22.9%	47.1% (active)	3.1%	29.1%
O=C(c1ccc(F)cc1)C(CN1CCOCC1)c1ccccc1 (stereo unspecified)	44.1% (active)	55.9% (active)	35%	82.6% (active)
Cc1cc2nccc(-c3ccncc3)n2n1	38.2%	22.4%	3.85%	33.4%
Cc1c(/C(O)=C2\C(=O)C(=O)N(CCN(C)C)C2c2ccccc2)cnn1-c1ccccc1 (stereo unspecified)	15.8%	-3.19%	-15.3%	10.1%
